Shown are actives, neighbours in structure and some others; about 4.3% of the full set was active somewhere.
MLL AF4-AF9 inh: MLL-AF4/AF9 protein interaction inhibition; AlphaScreen, biotin-AF4 peptide binding to FLAG-AF9; inhibition, % at 10 µM; P42568; actives 0.47% (n = 350,000); AID 651704;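 active = every replicate reaching a set inhibition limit, whatever the replicate mean, cut at about 25% in these data; inconclusive = mean inhibition reaches that limit but some replicates miss it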
SMARCA2 activ: increases SMARCA2 function in MMTV reporter cells; AID 652017; actives 1% (n = 370,000); activation, % at 9.1 µM; MG213 cells, MMTV-luciferase reporter, dexamethasone, overnight; in the data active = activation above about 7.8%
FGF22 binding: shifts melting point of recombinant human FGF22. recombinant FGF22 thermal shift, SYPRO orange fluorescence; percent of sucrose octasulfate shift, DMSO zero. activity (Tm shift, normalised), % at 9.99 µM. actives 1.5% (n = 340,000). AID 651658;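 active = mean Tm shift, scaled 0 neutral to 100 positive control, at about 1.3% or above, every replicate too, limit read from the data; inconclusive = no clear call, values can overlap the other calls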
Target sequence (Q9HCT0 whole entry, looked up): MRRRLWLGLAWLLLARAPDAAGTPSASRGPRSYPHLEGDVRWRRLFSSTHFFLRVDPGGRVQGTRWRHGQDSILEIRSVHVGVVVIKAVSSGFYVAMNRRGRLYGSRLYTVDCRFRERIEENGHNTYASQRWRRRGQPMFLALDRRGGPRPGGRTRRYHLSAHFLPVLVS
Wnt act: activators of Wnt/beta-catenin signaling | Wnt/beta-catenin reporter cell assay, activator, plate reader | activation, % at 9.35 µM | actives 1.2% (n = 300,000); in the data active = activation above about 30%, passing the limit was not always enough; inconclusive = no clear call, values can overlap the other calls
esBAF inh: blocks esBAF chromatin remodeling in mouse ES cells; Bmi1-luciferase knock-in reporter, 24 h; 100% = twice the neutral-well signal; AID 602393; reporter increase, % at 12.5 µM; actives 2% (n = 350,000); in the data active = activation above about 40%; inconclusive = no clear call, values can overlap the other calls;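 note: a rise in the Bmi1 reporter signal indicates esBAF inhibition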
MITF act: activators of MITF-driven TRPM1 promoter activity in SK-MEL-5 cells. activation, % at 12.5 µM. SK-MEL-5 TRPM1-promoter luciferase, 24 h; % of positive control, neutral wells = 0. AID 588334. actives 0.75% (n = 300,000);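 active = mean activation of at least 80% with every replicate also reaching 80%; inconclusive = mean reaches 80% but some replicate falls short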
Hits are given with their value; i = inactive; ? = inconclusive; nt = not tested or not shown.

SMILES | MLL AF4-AF9 inh | SMARCA2 activ | FGF22 binding | Wnt act | esBAF inh | MITF act
Cc1ccnc(NS(=O)(=O)c2ccc(NC(=O)c3ccc([N+](=O)[O-])s3)cc2)n1 | i | i | 44.4 | i | nt | i
N=c1c2c(-c3ccccc3)c(-c3ccccc3)n(CCc3ccccc3)c2ncn1CCO | nt | i | nt | nt | nt | nt
O=C(Nc1nccs1)c1ccc(Cl)c(S(=O)(=O)N2CCCCC2)c1 | nt | i | nt | nt | 42 | i
Cc1cc(C(=O)N/N=C/c2ccc[nH]2)n[nH]1 | i | i | 43.3 | i | nt | i
C=CCSc1nnc(-c2sc(-c3ccccc3)nc2C)n1C | nt | i | nt | 33 | nt | nt
COCC(=O)Nc1ccc2c(c1)[C@@H]1C[C@H](CC(=O)NC3CCCC3)O[C@H](CO)[C@@H]1O2 | i | nt | i | nt | i | nt
Cc1ccc(/C=C/c2ccc3cccc(O)c3n2)s1 | 42 | i | i | ? | i | i
COc1cccc(C2(O)CC(C(F)(F)F)=NN2C(=O)c2ccccn2)c1 (stereo unspecified) | i | i | 43.3 | 45.4 | nt | i
CNc1cc(-c2cnn(CC(C)C)c2)ncn1 | i | i | i | ? | 51.2 | nt
NC(=O)c1ccsc1NC(=O)CSc1nnc(Nc2ccccc2)s1 | i | i | 1.5 | i | nt | i
CO[C@@H]1CC[C@@H]2CCN(C)C(=O)C[C@@H](c3ccccc3)CN(C)C(=O)c3cc(C#N)ccc3OC[C@H]1O2 | i | nt | i | nt | i | nt
CC(=Nc1ccc(C)cc1)c1sc2ccccc2c1O | nt | i | nt | 46.4 | nt | i
COc1ccc(S(=O)(=O)N(C)C[C@H]2Oc3ccc(NC(=O)Cn4cnnn4)cc3CC(=O)N([C@@H](C)CO)C[C@H]2C)cc1 | i | nt | i | nt | i | nt
CNC[C@@H]1Oc2ccc(NC(=O)Cc3cn(C)c4ccccc34)cc2CC(=O)N([C@@H](C)CO)C[C@H]1C | i | nt | nt | nt | i | nt
NC(=O)C1=C[C@H](C2CCCCC2)C[C@H](OCc2ccc(CO)cc2)O1 | i | i | i | ? | 72.6 | 107.1
CN1CCN(C(=O)c2ccccc2-c2nc(-c3ccccc3)no2)CC1 | nt | i | nt | i | 48.4 | i
Cc1cnc(C(=O)Nc2ccc(N3CCCCC3)cc2)cn1 | i | i | i | i | nt | 92
N#Cc1ccc(OC[C@@H](O)CN2CCC(C(O)(c3ccccc3)c3ccccc3)CC2)cc1 | nt | i | nt | nt | nt | nt
O=S(=O)(c1cccc(F)c1)N1CC[C@@H]2[C@H]1c1cc(-c3cccc(F)c3)ccc1N[C@@H]2CO | nt | nt | i | nt | i | nt
CN1C(=O)c2cc(NC(=O)C3CCC3)ccc2OC[C@@H]2O[C@@H](CC(=O)NCC3CCCCC3)CC[C@@H]21 | i | nt | i | nt | nt | nt
Cc1cnc(C(=O)Nc2ccc(OC(F)(F)F)cc2)cn1 | i | i | i | i | 44 | nt
Cc1cc(C)n(-c2nnc3c4ccccc4n(C)c3n2)n1 | i | i | i | 48 | nt | nt
C[C@@H]1CN([C@@H](C)CO)C(=O)c2cc(C#Cc3ccccc3F)cnc2O[C@H]1CN(C)S(=O)(=O)c1ccccc1 | i | nt | i | nt | i | nt
Cc1ccc(N2C(=O)c3ccc(N)cc3C2=O)cc1C | nt | i | nt | nt | 89.5 | nt
O=C(NOCc1ccccc1)c1ccc(Cl)cc1 | i | i | i | i | i | i
SMILES | MLL AF4-AF9 inh | SMARCA2 activ | FGF22 binding | Wnt act | esBAF inh | MITF act
CO[C@@H]1CN(C)C(=O)c2cccc(C#N)c2OC[C@H]2O[C@@H](CC[C@H]2OC)CCN(C)C(=O)[C@H]1C | i | nt | i | nt | i | nt
O=C(N/N=C/c1c[nH]c2ccccc12)c1ccc(Cl)cc1 | i | i | i | i | i | nt
COc1ccc(-c2ccc3c(c2)C2CC3CCN2C(=O)C(C)(C)C)cc1 (stereo unspecified) | i | i | i | i | i | i
O=C(C[C@H]1CC[C@H](NC(=O)c2ccccc2)[C@@H](CO)O1)NCc1ccncn1 | i | nt | i | nt | i | nt
COc1ccc(CCNC(=O)COc2cccc3c2OC(C)(C)C3)cc1OC | i | i | i | i | i | i
C[C@H](CO)N1C[C@H](C)[C@@H](CN(C)C(=O)Nc2ccc(F)cc2)Oc2ccc(NC(=O)Cc3ccccc3)cc2C1=O | i | nt | i | nt | i | nt
O=C(CSCc1c(F)cccc1Cl)Nc1cccnc1 | i | i | i | i | nt | i
C[C@@H]1CN([C@@H](C)CO)C(=O)Cc2cc(N(C)C)ccc2O[C@@H]1CN(C)Cc1ccc(Oc2ccccc2)cc1 | 38 | nt | i | nt | i | nt
Cc1ccc(-c2cnc3c(c2)C(=O)N([C@H](C)CO)C[C@H](C)[C@H](CN(C)C(=O)c2cccc(F)c2)O3)cc1 | i | nt | i | nt | i | nt
O=C(CN1CCOCC1)NC[C@@H]1[C@@H](c2ccccc2)[C@@H](CO)N1CC1CC1 | i | nt | nt | nt | nt | nt
COc1ccccc1-n1nnnc1SCC(=O)NCC1(N2CCOCC2)CCCCC1 | 27 | i | i | i | i | i
Nc1ccccc1SC1CC(=O)N(c2ccc3c(c2)OCCO3)C1=O (stereo unspecified) | i | i | i | 35 | nt | nt
O=C(/C(=C\c1ccccc1)c1nc2ccccc2[nH]1)c1ccc(Cl)cc1 | nt | i | nt | nt | nt | i
O=C(Nc1ccc(F)cc1F)c1ccc(-n2cccn2)nc1 | i | i | i | i | nt | i
COc1nc(-c2ccccc2)ccc1-c1noc(-c2cccs2)n1 | nt | i | nt | nt | 45.8 | i
COc1cc(OC)cc(C(=O)NNC(=O)c2ccccn2)c1 | i | i | i | i | i | i
COc1cc(-c2nc3n(n2)C(c2ccncc2)C2=C(CCCC2=O)N3)cc(OC)c1OC (stereo unspecified) | i | i | 44 | i | nt | i
Cc1ccc(Cc2c(-c3cccc(Br)c3)nc3ccc(Cl)cn23)cc1 | i | i | i | i | i | nt
Cc1ccc2nc(N3C(=O)C(O)=C(C(=O)c4ccc(C)o4)C3c3ccco3)sc2c1 (stereo unspecified) | i | i | i | i | ? | i
C[C@H](NC(=O)C[C@H]1C[C@H]2c3cc(NC(=O)Nc4ccc(C(F)(F)F)cc4)ccc3O[C@H]2[C@H](CO)O1)c1ccccc1 | i | nt | i | nt | i | nt
Cc1ccc(-c2nc(-c3ccccc3)no2)cc1 | nt | 7.8 | nt | nt | nt | i
c1ccc(OCCNc2ccn3nc(-c4ccccc4)cc3n2)cc1 | i | i | i | i | 53 | nt
CCOC(=O)c1ccc(OS(=O)(=O)c2ccccc2)c(OC)c1 | nt | i | nt | 54.4 | nt | ?
O=C(c1cc2ccccc2[nH]1)N1CCOCC1 | nt | i | nt | 36 | nt | i
COc1cc(NC(=O)COC(=O)C=C(C)C)c(C)cc1[N+](=O)[O-] | i | i | 44 | i | i | i
COc1ccc(NC(=O)Nc2ccc3c(c2)C(=O)N([C@H](C)CO)C[C@@H](C)[C@H](CN(C)S(=O)(=O)c2cn(C)cn2)OCCCC[C@@H](C)O3)cc1 | nt | nt | i | nt | i | nt
O=C(c1ccc2c(c1)OCO2)N1CC2(C1)[C@H](c1ccccc1)[C@@H](CO)N2C(=O)C1CCCC1 | i | nt | nt | nt | nt | nt

Screens (PubChem BioAssay)
